High-throughput results deposited in PubChem by National Center for Advancing Translational Sciences (NCATS).
Shiga inhibitor = Shiga toxin inhibition; Vero cells, Shiga toxin protein synthesis inhibition reporter; inhibition, % at 38.7 µM; 290,000 compounds, 9.2% hits; AID 2315; in the data active means inhibition mostly above about 28%, no sharp cut-off; inactive means mostly below about 43%
Pf growth 48h = P. falciparum growth inhibition at 48 hours (one generation); P. falciparum luciferase growth in erythrocytes, 48 h; Potency, µM (top dose mostly 28.7 µM), actives largely listed as inhibitors; 310,000 compounds, 5.9% hits
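Cell-based growth assay: transgenic P. falciparum expressing firefly luciferase, cultured in red cells within RPMI 1640 containing 0.5% w/v Albumax, 24 mM bicarbonate and gentamycin. A drop in luciferase activity indicates inhibition.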
HCMV antiviral = inhibitors of human cytomegalovirus; AID 1259415; 410,000 compounds, 4.5% hits; activity change, negative = inhibition, % at 57.5 µM; HFF cells, HCMV-luciferase reporter, 72 h; hits give low values; in the data active means activity change below about -60%; inconclusive means no clear call, values can overlap the other calls; inactive means above about -39%
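Two-dose cell screen: HFF monolayers treated with compounds and infected with luciferase-expressing HCMV at 1 PFU/cell, 72 h at 37C, then lysed for luciferase measurement.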
Pf growth 96h = P. falciparum growth inhibition at 96 hours. P. falciparum luciferase reporter growth, 96 h. Potency, µM (highest dose often 28.7 µM), hits mostly inhibitors. 320,000 compounds, 6.9% hits. AID 504834
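Delayed-death screen, second-generation endpoint: infected erythrocytes, 2% hematocrit, 0.05% parasitemia final; 96 hours at 37 C, 5% CO2; luciferase detection reagent; luminescence decrease equals reduced growth.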
Cycloheximide cs = counter-screen for Shiga toxin inhibitors: cycloheximide protein synthesis inhibition; cell reporter, cycloheximide protein synthesis inhibition counterscreen; max response, %; 300,000 compounds, 12% hits; AID 2314; in the data active means max response mostly above about 13%, no sharp cut-off; inactive means mostly below about 14%; further: read at 38.3 µM for the half of the compounds with a filed dose
HCV inhibitor = HCV inhibition; Huh7.5.1 HCVcc-Cre infection, luciferase reporter, 44 h; Potency, µM (series often up to 41.8 µM), hits mostly inhibitors; 340,000 compounds, 3.4% hits; AID 651820
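A cell-based infection assay in which seeded cells (1,000 per well) receive test compound after 4 h, are inoculated with HCVcc-Cre at approximately 0.5 moi, and are incubated 44 h before luminescence detection.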
Hits are given with their value; – = inactive; ? = inconclusive; · = not tested or not shown. Compounds with a hit are over-represented: about 21% of the library has one in this group of screens. Unless noted, the call rests on the fitted dose curve; in most records, active means well fitted inhibition curve with a large enough effect; inconclusive means small, poorly fitted or top-dose-only effect, or another doubt; inactive means no such curve, though single readings can be large or run the other way.

SMILES	Shiga inhibitor	Pf growth 48h	HCMV antiviral	Pf growth 96h	Cycloheximide cs	HCV inhibitor
CN1CCN(c2ccccc2NC(=O)c2ccc3c(c2)OCCO3)CC1	–	–	–	–	–	?
Cc1sc2c(c1C)c(=O)n(-c1cccc(C(F)(F)F)c1)c(=O)n2Cc1ccc(F)cc1	·	·	–	·	·	·
CCN(CC)c1ccc(N2C(=O)CSC2=S)cc1	–	?	–	?	–	–
CCc1nc(NCCO)c(C#N)c2c1CSC(C)(C)C2	–	?	–	–	–	–
CCC(C(=O)Oc1c(C(C)C)cccc1C(C)C)c1ccccc1 (stereo not given)	·	–	–	?	·	–
COc1ccc(OC)c(NC(=O)CCc2c(C)nc3c(c(C)nn3C(C)(C)C)c2C)c1	·	·	–	·	·	·
Cc1cc(C)nc(N/N=C/C=C/c2ccccc2)n1	57	–	–	?	29	–
Cc1cccc(OCC(=O)Nc2c(C(=O)N3CCN(c4ccccc4)CC3)oc3ccccc23)c1	·	·	–	·	·	·
CCC(=O)N1CCN(c2ccc(Cl)cc2NC(=O)c2ccc(N3CCCC3)c([N+](=O)[O-])c2)CC1	–	?	–	1.9µM	–	?
O=C(NCc1ccncc1)c1cccc(S(=O)(=O)Nc2ccc(SC(F)F)cc2)c1	·	–	–	–	·	–
CC(C)NC(=S)NN=C1c2ccccc2-c2ccccc21	–	–	–	?	–	?
Cc1cccc(C)c1NC(=O)C1CCCN(CCCc2ccccc2)C1 (stereo not given)	–	–	–	·	–	–
CC(C)c1nc(NCCO)c(C#N)c2c1CCCC2	–	–	-66	–	–	?
c1coc(-c2nnc(-c3ccco3)nn2)c1	43	?	–	6.6µM	47	–
Cc1cc2ccccn2c1C(=O)Nc1cccc(Cl)c1	75	–	–	–	53	?
Cc1ccc(C(c2sc3nc(C)nn3c2O)N2CCOCC2)cc1 (stereo not given)	–	–	–	·	–	–
CC(C)OC(=O)CSc1nc2cccnc2n1C1CCCCC1	–	?	–	–	–	?
O=C(c1ccc(OC(F)(F)F)cc1)c1ncc[nH]1	65	–	·	–	39	–
C=CCOC(Cn1ccnc1)c1ccc(Cl)cc1Cl (stereo not given)	·	4.1µM	?	3.4µM	·	–
O=C1C=CC(=O)N1c1ccc(O)cc1	–	–	–	–	–	–
O=C(/C=C/c1ccccc1)NC1CCSC1=O (stereo not given)	70	–	–	10µM	39	–
CN1CCN(c2ccc(NC(=O)c3ccc4c(c3)OCCO4)cc2)CC1	81	–	–	–	36	–
Cc1cc(NC(=O)c2cc(-c3cccs3)on2)no1	114	–	–	–	29	–
Cc1ccc(CNC(=O)Cn2ncc3c([nH]c4ccc(C)cc43)c2=O)cc1	·	·	–	·	·	·
CC(=O)NNc1nc2ccccc2s1	–	–	–	?	–	–
SMILES	Shiga inhibitor	Pf growth 48h	HCMV antiviral	Pf growth 96h	Cycloheximide cs	HCV inhibitor
CC(O)(c1cccc(F)c1)c1nc(-c2ccc(Cl)cc2)cs1 (stereo not given)	·	·	–	·	·	·
CN1c2ccsc2C(O)=C(C(=O)Nc2ccccc2)S1(=O)=O	–	–	–	–	–	–
Cc1cccc(NC2=C(NCCO)C(=O)c3ccccc3C2=O)c1	–	4.7µM	–	–	–	–
Cc1cc2ccccn2c1C(=S)NC(=O)c1ccccc1	37	–	–	–	–	–
COc1cccc(Nc2nc3ccccc3n3cnnc23)c1	–	·	–	?	15	?
O=C1CCC(=O)N1OCCOc1ccc2c(c1)CCC2	47	–	–	–	24	–
COc1cc(C(=O)Nc2ccc(S(=O)(=O)N3CCc4ccccc43)cc2)cc(OC)c1OC	–	?	–	·	–	14µM
CCOc1nc(-c2ccncc2)nc2ccccc12	–	?	–	?	–	?
COc1ccc(S(=O)(=O)N(CCCN2CCCC2=O)Cc2cc3c(C)cc(C)cc3[nH]c2=O)cc1	–	9.3µM	?	–	–	?
C[C@@H]1CN([C@@H](C)CO)C(=O)c2cccc(NC(=O)C3CCCCC3)c2O[C@@H]1CN(C)C(=O)NC1CCCCC1	·	·	–	·	·	–
